# Screening data (PubChem)
# MITF inh = human MITF inhibition, primary screen; O75030; AlphaScreen MITF homodimerization, bead proximity signal; inhibition, % at 2.6 µM; 650,000 compounds, 0.91% hits; AID 1259374; in the data active = inhibition above about 50%;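 note: 0% = vehicle wells with protein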
# Target sequence (O75030 whole entry, looked up): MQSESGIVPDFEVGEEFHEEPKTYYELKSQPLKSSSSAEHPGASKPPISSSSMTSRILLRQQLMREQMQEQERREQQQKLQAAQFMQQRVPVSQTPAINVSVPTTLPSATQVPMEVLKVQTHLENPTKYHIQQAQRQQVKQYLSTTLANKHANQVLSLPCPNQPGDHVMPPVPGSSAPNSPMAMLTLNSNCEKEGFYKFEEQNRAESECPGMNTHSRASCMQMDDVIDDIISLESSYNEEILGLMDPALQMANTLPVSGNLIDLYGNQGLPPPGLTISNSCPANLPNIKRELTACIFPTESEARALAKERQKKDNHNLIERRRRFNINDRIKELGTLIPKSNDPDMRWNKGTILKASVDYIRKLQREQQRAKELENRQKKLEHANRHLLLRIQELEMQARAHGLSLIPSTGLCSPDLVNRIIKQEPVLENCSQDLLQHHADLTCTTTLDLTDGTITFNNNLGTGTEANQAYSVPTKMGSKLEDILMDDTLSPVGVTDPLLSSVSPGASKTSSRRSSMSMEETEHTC
# GPR151 ag = activates the human receptor GPR151; Q8TDV0; PathHunter beta-arrestin GPR151 cells, luminescence; activation, % at 11.2 µM; 650,000 compounds, 1% hits; AID 1508602; in the data active = activation above about 4.9%;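 note: 0% = median of compound wells and 100% = cells with positive control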
# FBW7 activator = human FBW7 E3 ligase activation, primary screen | AlphaScreen FBW7–phospho-cyclin E peptide binding, activator screen | Q969H0 | 650,000 compounds, 0.13% hits | normalized activity (activation), % at 26.1 µM; in the data active = normalized activity above about 1.9%;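 note: purified mutant Fbw7 with reduced substrate affinity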
# TEAD-YAP inh = TEAD-YAP interaction inhibition; AID 1259422; HEK-TIYL cells, TEAD-Gal4/YAP UAS-luciferase luminescence; inhibition, % at 9.12 µM; 640,000 compounds, 1.4% hits; in the data active = inhibition above about 32%;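 note: 0% = median of test compound wells and 100% = reference inhibitor wells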
# Numbers without * were called inactive; . = no result given. Compounds with a hit are over-represented: about 3.5% of the library has one in this group of screens.
SMILES,MITF inh,GPR151 ag,FBW7 activator,TEAD-YAP inh
O=C(N/N=C/c1cc2ccccc2nc1Cl)c1ccc([N+](=O)[O-])cc1,11,-2,0,0
Cc1ccc2c(c1)CCCN2C(=O)C1CCCN(c2ccc(-n3cccn3)nn2)C1 (stereo unspecified),10,0,-1,13
Nc1sc2ccccc2[n+]1CC(=O)c1ccccc1,25,-9,2.4*,75*
COC(=O)C/C=C/[C@@H](C)[C@@H](/C=N/O[C@H](C)c1cn([C@H](CO)Cc2ccccc2)nn1)NS(=O)(=O)c1ccc(C)cc1,17,-1,0,.
COc1cc(NS(=O)(=O)c2ccc3[nH]c4c(c3c2)CCCC4)cc(OC)c1OC,6,1,0,55*
O=C(COc1ccc(Br)cc1Cl)Nc1ccccc1,14,-1,0,54*
COC(=O)c1cc(Nc2ccc(C)cc2)c2cccc(F)c2n1,0,2,0,21
NS(=O)(=O)c1ccc(NC(=O)c2cc(-c3ccccc3)nc3ccccc23)cc1,19,-1,1.9*,2
COc1ccc(OC)c(/C=C2/N=C(c3cccc([N+](=O)[O-])c3)OC2=O)c1,15,1,1.9*,3
O=C(CNC(=O)c1cc(Cl)cc([N+](=O)[O-])c1)OCc1ccc([N+](=O)[O-])cc1,11,-1,0,1
Cc1ccc(N2C(=O)C(Cl)=C(Nc3cccc(O)c3)C2=O)c(C)c1,32,-1,1,36*
CC(C)n1c(Nc2ccncc2)nc2c(Nc3ccc(Oc4ccccc4)cc3)ncnc21,19,-1,0,45*
COc1ccc(-c2cc(C(=O)NN)n(CCC#N)n2)cc1,13,0,0,-14
COc1ccc(Cl)cc1C(=O)N1CCN(c2ccccc2F)CC1,0,4,0,34*
Fc1ccccc1Nc1nnc(SCC2CCCCO2)s1 (stereo unspecified),-1,-10,0,73*
CC(=O)c1cccc(Nc2c3c(nc4ccccc24)CCC3)c1,-4,0,0,56*
CN(C)c1ccc(C2C3C(=O)N(c4ccc([N+](=O)[O-])cc4)C(=O)C3ON2c2ccccc2)cc1 (stereo unspecified),12,1,0,-34
COc1ccc(C2Oc3c(cccc3OC)C=C2[N+](=O)[O-])cc1OC (stereo unspecified),14,-2,0,43*
C/C(=N\NC(=O)c1nnn(-c2nonc2N)c1C)c1ccc(F)c(F)c1,14,1,0,-13
NNC(=S)NCCc1ccc(Cl)cc1,5,0,0,13
CNC(=S)N/N=C\c1ccc([N+](=O)[O-])cc1,2,-1,0,34*
COC(=O)CCCN1C(=O)c2cccc3c(N4CCOCC4)ccc(c23)C1=O,-4,0,0,53*
Cc1cc(Cl)c(OCCCN2CCNCC2)c(Br)c1,47,2,0,1
Cc1nn(C)c(C)c1/C=C(/C(=O)C(C)C)n1cncn1,33,1,0,4
COc1ccccc1CCN1C(=O)CCC1CCNCc1ccccc1 (stereo unspecified),-7,-2,0,-5
SMILES,MITF inh,GPR151 ag,FBW7 activator,TEAD-YAP inh
FC(F)(F)c1cc(Cn2c3ccccc3c3nc4ccccc4nc32)cc(C(F)(F)F)c1,-3,-1,2.4*,4
COc1ccc(-c2[nH]nc3nc(-c4cccc([N+](=O)[O-])c4)cc(C(=O)O)c23)cc1,-3,2,0,4
CCOC(=O)c1ccc(Nc2cc(C)nc(-c3ccccc3)n2)cc1,7,3,0,40*
COC(=O)c1ccc(-c2ccc(/C=C(\C#N)c3nc(N)c(C#N)c(N)c3C#N)o2)cc1,18,0,4.7*,12
CCOC(=O)c1ccc(NC(=O)/C(C#N)=C/c2ccc(C3CC3C)o2)cc1 (stereo unspecified),13,1,0,41*
N#CC1=C(SCC(=O)Nc2ccc(Cl)c(Cl)c2)NC(=O)CC1c1ccccc1 (stereo unspecified),-9,-2,0,66*
CCc1c(C)sc(NC(=O)C2C3C=CC(C3)C2C(=O)O)c1C(=O)OC (stereo unspecified),12,-2,0,32*
CCOCc1cc(CN2CCN(c3ccccc3OC)CC2)c(O)c2ncccc12,91*,0,-1,10
CCCCc1ccc(C2=N/C(=C\c3ccc(C)cc3)C(=O)O2)cc1,-6,0,0,-4
O=C(CCCNC(=O)OCc1ccccc1)OCN1C(=O)c2ccccc2C1=O,-4,1,0,4
